Assay results taken from ChEMBL document CHEMBL3988442, “University of Dundee, Small-Polar-MMV Screening Library” (2021).
For some of these results: Potency and affinity values are given separately.

How the values were obtained:
Parameters in all cases: scale not given: direction of the effect not stated beside the values
[1] = biological target: Protein translocase subunit SecA (Escherichia coli (strain K12)) (UniProt P10408); test: Assay to Identify E. coli SecA ATPase Inhibitors; assay type: functional; conditions: 30 µM
[2] = biological target: T1, Ubiquitin-activating enzyme e1, putative (Leishmania donovani (strain BPK282A1)) (UniProt E9BSI1); test: Leishmania donovani Ubiquitin Activating Enzyme (LdE1); assay type: functional; conditions: 30 µM
T1 sequence (whole entry): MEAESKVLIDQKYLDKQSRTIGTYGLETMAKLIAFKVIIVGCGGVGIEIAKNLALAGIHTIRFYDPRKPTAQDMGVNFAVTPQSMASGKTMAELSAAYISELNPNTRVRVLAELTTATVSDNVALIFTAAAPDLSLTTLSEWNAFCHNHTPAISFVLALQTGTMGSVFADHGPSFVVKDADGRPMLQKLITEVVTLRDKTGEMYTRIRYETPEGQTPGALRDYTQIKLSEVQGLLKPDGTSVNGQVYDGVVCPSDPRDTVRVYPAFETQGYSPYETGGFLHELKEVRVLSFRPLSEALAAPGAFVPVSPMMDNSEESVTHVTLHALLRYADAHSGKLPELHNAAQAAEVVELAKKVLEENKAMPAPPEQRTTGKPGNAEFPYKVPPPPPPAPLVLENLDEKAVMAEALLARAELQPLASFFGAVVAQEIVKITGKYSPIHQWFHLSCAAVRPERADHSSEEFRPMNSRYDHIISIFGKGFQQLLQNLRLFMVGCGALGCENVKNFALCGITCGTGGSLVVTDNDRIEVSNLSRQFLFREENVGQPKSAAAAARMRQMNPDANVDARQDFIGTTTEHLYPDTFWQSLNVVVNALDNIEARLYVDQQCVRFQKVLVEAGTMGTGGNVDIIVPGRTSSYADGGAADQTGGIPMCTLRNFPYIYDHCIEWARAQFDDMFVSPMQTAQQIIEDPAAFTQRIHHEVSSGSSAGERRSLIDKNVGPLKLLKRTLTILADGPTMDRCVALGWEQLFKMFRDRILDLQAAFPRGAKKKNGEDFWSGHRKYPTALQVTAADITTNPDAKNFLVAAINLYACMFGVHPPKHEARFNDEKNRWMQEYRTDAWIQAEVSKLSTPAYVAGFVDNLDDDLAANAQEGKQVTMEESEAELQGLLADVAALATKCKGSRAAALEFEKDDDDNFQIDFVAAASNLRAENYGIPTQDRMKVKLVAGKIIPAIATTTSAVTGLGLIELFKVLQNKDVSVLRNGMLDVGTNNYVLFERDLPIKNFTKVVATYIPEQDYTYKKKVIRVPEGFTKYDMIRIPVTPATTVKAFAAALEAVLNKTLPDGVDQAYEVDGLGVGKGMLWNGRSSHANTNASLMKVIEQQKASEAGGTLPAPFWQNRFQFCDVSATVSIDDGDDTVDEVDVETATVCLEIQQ

[3] = biological target: AMP-activated protein kinase, AMPK (Homo sapiens) (UniProt P54646+O43741+P54619+Q9UGJ0+Q9Y478+Q13131+Q9UGI9); test: AMP-dependent Kinase enzyme assay. An in vitro enzyme assay that detects ADP turnover that is directly proportional to AMPK activity. This uses naive AMPK that is activated during the assay with MK-8722; assay type: functional; conditions: 30 µM
[4] = biological target: Sialic acid-binding Ig-like lectin 9 (Homo sapiens) (UniProt Q9Y336); test: Hs-Siglec9 ALPHAscreen SOP 20170721; conditions: 10 µM
Trypanosoma cruzi = test: Trypanosoma cruzi phosphomannomutase and mannose-1-phosphate guanylyltransferase assay; assay type: functional; conditions: 10 µM
[5] = biological target: T2, Arginase-2, mitochondrial (Homo sapiens) (UniProt P78540); test: in vitro enzyme assay to detect the production of urea directly proportional to the activity of Arginase II; assay type: functional; conditions: 33.3 µM; further: in the data most compounds retested in dose-response had high values
T2 sequence (whole entry): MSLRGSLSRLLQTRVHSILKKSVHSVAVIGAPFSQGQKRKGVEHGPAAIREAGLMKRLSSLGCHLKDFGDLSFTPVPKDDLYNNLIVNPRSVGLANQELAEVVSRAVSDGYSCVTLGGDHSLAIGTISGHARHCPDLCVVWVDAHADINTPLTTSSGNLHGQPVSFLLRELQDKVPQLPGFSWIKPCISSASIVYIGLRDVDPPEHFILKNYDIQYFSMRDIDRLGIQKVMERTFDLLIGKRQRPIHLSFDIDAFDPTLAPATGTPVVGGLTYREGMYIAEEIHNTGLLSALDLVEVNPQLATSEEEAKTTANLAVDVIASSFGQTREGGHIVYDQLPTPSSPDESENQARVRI

[6] = biological target: T3, Proteasome subunit beta (Trypanosoma cruzi) (UniProt O96673); test: Trypanosoma cruzi proteasome chymotrypsin-like activity (TcProtChymo) assay.; further: in the data most compounds retested in dose-response had high values; assay type: functional; conditions: 9.37 µM
T3 sequence (whole entry): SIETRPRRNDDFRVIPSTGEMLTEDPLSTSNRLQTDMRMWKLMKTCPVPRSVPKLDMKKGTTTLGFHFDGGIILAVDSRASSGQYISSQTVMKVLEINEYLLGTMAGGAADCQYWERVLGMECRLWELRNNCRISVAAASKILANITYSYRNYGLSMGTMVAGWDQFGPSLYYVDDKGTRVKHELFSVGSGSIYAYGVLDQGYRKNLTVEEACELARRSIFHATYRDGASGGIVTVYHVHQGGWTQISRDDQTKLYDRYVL

Homo sapiens = organism: Homo sapiens; test: To identify inhibition of the IFN signalling (Jak-Stat) pathway via expression of an eGFP reporter gene under the control of an IFN-stimulated response element (ISRE) containing MxA promoter.; assay type: functional; conditions: 30 µM
[7] = biological target: T4, Tyrosyl-tRNA synthetase, putative (Trypanosoma cruzi (strain CL Brener)) (UniProt Q4DSP6); test: Trypanosoma cruzi tyrosyl tRNA synthetase (TcYRS) _High Tyrosine SOP; assay type: functional; conditions: 30 µM; further: in the data most compounds retested in dose-response had high values
T4 sequence (whole entry): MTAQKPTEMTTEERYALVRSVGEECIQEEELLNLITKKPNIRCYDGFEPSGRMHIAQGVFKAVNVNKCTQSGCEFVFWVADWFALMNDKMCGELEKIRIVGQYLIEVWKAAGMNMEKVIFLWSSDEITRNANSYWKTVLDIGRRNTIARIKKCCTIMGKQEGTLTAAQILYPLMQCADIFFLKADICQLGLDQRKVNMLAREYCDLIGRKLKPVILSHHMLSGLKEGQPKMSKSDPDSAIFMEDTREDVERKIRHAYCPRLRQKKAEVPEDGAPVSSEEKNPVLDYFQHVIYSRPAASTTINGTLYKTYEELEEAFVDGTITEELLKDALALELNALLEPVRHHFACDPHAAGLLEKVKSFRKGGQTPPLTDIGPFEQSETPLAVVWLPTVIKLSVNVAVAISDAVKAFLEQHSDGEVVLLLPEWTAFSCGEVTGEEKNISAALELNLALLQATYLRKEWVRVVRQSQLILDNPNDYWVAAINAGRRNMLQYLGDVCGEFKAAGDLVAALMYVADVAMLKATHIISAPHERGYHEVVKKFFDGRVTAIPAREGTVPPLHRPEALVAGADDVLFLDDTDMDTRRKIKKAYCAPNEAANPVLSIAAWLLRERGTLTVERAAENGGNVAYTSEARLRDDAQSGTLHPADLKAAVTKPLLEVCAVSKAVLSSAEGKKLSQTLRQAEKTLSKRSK

[8] = biological target: T4, Tyrosyl-tRNA synthetase, putative (Trypanosoma cruzi (strain CL Brener)); test: Trypanosoma cruzi tyrosyl tRNA synthetase (TcYRS) SOP; assay type: functional; conditions: 30 µM
[9] = biological target: Chromo domain-containing protein 1 (Saccharomyces cerevisiae (strain ATCC 204508 / S288c) (Baker's yeast)) (UniProt P32657); test: ScCHD-1 Enzyme Inhibition Assay; assay type: functional; conditions: 30 µM; further: in the data most compounds retested in dose-response had high values
Chain of Chromo domain-containing protein 1 (Saccharomyces cerevisiae (strain ATCC 204508 / S288c) (Baker's yeast)) (P32657 whole entry, the tested form may be a part): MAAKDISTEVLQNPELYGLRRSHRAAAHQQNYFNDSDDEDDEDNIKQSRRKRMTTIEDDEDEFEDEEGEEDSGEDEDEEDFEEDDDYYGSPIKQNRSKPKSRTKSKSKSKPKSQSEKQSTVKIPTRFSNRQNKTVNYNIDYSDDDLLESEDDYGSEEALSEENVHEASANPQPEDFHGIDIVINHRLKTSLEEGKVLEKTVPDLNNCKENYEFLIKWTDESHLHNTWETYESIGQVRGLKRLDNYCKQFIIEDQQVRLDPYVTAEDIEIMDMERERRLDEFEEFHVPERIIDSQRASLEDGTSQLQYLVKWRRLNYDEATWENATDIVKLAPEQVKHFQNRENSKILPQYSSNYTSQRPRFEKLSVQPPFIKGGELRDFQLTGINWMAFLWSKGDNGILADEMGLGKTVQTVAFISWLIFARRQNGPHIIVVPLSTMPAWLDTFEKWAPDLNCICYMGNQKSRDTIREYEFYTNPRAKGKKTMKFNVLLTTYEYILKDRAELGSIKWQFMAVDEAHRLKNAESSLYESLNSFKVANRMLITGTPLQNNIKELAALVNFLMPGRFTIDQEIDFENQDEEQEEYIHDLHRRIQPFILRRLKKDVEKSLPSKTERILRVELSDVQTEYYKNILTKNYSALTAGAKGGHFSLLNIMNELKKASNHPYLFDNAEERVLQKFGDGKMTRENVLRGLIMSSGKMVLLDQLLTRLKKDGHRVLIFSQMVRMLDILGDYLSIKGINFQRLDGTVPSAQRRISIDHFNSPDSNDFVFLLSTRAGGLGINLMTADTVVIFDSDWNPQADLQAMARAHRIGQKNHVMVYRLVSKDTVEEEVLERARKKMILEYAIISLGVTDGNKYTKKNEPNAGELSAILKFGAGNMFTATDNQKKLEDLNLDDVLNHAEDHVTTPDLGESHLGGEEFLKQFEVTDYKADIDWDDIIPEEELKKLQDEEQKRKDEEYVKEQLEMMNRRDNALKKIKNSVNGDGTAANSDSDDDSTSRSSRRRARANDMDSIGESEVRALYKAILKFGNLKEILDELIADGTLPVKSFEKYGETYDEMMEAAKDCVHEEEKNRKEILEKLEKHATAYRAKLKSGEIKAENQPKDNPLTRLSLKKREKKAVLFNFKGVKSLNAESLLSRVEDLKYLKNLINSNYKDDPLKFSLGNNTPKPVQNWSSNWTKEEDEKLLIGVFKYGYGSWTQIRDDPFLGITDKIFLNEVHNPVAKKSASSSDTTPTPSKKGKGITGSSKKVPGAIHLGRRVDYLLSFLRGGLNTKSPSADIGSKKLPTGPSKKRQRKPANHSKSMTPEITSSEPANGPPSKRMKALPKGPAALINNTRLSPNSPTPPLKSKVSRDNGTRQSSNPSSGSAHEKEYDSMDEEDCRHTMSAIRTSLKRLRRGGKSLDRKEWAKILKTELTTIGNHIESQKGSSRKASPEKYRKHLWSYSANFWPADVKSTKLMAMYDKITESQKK

Chain of Sialic acid-binding Ig-like lectin 9 (Homo sapiens) (Q9Y336 whole entry): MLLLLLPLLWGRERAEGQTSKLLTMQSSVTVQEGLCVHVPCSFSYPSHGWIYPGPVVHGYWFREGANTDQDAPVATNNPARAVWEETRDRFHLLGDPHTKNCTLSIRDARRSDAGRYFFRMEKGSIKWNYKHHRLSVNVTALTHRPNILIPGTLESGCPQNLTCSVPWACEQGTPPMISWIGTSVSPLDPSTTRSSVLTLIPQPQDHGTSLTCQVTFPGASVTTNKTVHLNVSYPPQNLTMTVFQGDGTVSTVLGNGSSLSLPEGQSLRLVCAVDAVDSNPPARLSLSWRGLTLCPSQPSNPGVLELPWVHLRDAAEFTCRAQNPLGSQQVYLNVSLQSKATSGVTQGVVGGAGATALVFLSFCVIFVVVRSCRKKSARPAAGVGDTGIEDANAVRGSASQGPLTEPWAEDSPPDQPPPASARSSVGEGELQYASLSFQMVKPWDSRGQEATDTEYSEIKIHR
Chain of Protein translocase subunit SecA (Escherichia coli (strain K12)) (P10408 whole entry): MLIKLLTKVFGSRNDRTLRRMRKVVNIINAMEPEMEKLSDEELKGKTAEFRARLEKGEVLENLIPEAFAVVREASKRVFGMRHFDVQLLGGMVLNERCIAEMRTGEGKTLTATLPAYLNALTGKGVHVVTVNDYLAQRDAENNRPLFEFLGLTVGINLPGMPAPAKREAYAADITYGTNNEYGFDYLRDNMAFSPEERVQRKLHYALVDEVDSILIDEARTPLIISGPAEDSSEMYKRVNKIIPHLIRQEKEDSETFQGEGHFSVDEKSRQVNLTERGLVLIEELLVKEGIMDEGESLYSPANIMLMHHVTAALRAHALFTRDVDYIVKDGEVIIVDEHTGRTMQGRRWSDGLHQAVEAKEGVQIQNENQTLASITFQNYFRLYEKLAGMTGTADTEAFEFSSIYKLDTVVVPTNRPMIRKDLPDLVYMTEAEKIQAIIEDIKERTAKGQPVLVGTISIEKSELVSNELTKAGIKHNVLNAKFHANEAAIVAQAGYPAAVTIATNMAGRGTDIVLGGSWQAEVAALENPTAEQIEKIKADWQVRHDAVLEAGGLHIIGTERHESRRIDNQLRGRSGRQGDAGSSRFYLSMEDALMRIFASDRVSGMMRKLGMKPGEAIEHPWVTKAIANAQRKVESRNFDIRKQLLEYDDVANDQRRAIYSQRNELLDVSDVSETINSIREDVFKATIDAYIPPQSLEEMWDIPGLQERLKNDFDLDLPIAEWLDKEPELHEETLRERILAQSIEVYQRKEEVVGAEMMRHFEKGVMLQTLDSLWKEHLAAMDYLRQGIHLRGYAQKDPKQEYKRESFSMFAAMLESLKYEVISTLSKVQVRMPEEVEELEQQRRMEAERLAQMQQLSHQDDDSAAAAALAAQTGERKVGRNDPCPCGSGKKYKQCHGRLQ

Row | SMILES | Percent Effect [1] [%] | Percent Effect [2] [%] | Percent Effect [3] [%] | Percent Effect [4] [%] | Percent Effect (Trypanosoma cruzi) [%] | Percent Effect [5] [%] | Percent Effect [6] [%] | Percent Effect (Homo sapiens) [%] | Percent Effect [7] [%] | Percent Effect [8] [%] | Percent Effect [9] [%]
1 | CCC(=O)NCC(=O)NCc1cc(Br)ccc1OC(F)F | -3.84 | 18.7 | -6.58 | 53.5 | 3.41 | 18.8 | 7.15 | -3.97 | 7.1 | 18.5 | -8.96
2 | Cc1nc(C(=O)N2CCC(Nc3cccnn3)CC2)cs1 | -9.75 | 7.79 | -12.2 | -10.3 | 9.11 | -5.68 | 12.7 | -1.06 | 1.91 | 18.8 | -20.4
3 | CC1CN(C)CCN1C(=O)c1ccn(-c2cccc(Cl)c2)n1 (stereo not drawn) | -4.4 | 5.2 | 3.41 | 8.46 | 3 | -4.98 | -5.91 | -0.574 | 2.91 | 9.76 | -7.43
4 | Cc1cccc(N2CCN(C(=O)CN3CCN(CCO)CC3)CC2)c1 | -7.92 | 8.22 | 2.85 | 6.75 | 3.37 | 0.798 | 3.51 | 10.3 | 9.38 | 21 | -0.672
5 | CN(C)C(C(=O)N1CCC(N2CCSCC2)CC1)c1ccccc1F (stereo not drawn) | -0.819 | 12.5 | -3.64 | 4.95 | 1.46 | 22.5 | 20.7 | -4.19 | 10.5 | 20.5 | -1.59
6 | Cc1cnn(CCNCC(=O)NCCOc2ccccc2)c1 | 0.828 | 21.1 | 4.84 | -1.9 | -5.88 | 0.719 | 6.85 | 25.5 | 4.43 | -6.17 | -8.28
7 | CC(C)c1nnc2n1CCN(C(=O)CN1CCc3sccc3C1)C2 | -3.25 | 5.26 | -8.35 | -4 | 7.71 | 4.6 | -2.34 | 0.728 | 3.43 | 7.32 | -5.85
8 | CCOC(=O)NC(CNC(=O)CCc1ccccn1)CC(C)C (stereo not drawn) | -7.25 | 0 | 0.68 | -3.55 | 3.62 | 2.73 | 4.72 | -1.48 | -5.38 | 3.7 | -0.238
